The source made the active and inactive calls.
Assays:
[1] = system: PRMT1 (protein arginine N-methyltransferase 1); test: PRMT1 binders on small-molecule microarrays, primary screen, biochemical, small-molecule microarray, 635 nm fluorescence (AID 1088); details: small-molecule microarray binding, higher = more signal;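 note: binding of Prmt1 protein to compounds spotted on small-molecule microarray slides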
[2] = yeast growth modulation, basal conditions, primary screen, YJM789 clinical isolate, OD600, 24 h (AID 1089);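 note: growth of clinical yeast isolate S. cerevisiae YJM 789 seeded 1000 cells per well; test concentration not given here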; details: S. cerevisiae YJM789 growth, higher = more signal, called active from +8 up or from −8 down
[3] = fission yeast growth modulation, primary screen, strain 972, OD600, 24 h, no modulator (AID 1090);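 note: basal condition with compound alone and no growth modifier present; test concentration not given here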; details: S. pombe 972 growth, higher = more signal, called active from +8 up or from −8 down
[4] = S. cerevisiae growth modulation with rapamycin, primary screen, strain BY4716, OD600, 96 h (AID 1091); details: higher = more signal, called active from +8 up or from −8 down; note: test concentration not given here
[5] = target: Torsin-1A-interacting protein 2 (Homo sapiens) (UniProt Q8NFQ8); test: LULL1 binders on small-molecule microarray, primary screen, cell lysate, human LULL1 lysate, 635/667 nm fluorescence (AID 1092); details: hLULL1 lysate binding, 635 nm fluorescence, higher = more signal;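 note: probe is lysate of COS7 cells overexpressing human LULL1; score merges per-feature 667 nm fluorescence with signal-to-noise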
Chain of Torsin-1A-interacting protein 2 (Homo sapiens) (Q8NFQ8 whole entry, looked up): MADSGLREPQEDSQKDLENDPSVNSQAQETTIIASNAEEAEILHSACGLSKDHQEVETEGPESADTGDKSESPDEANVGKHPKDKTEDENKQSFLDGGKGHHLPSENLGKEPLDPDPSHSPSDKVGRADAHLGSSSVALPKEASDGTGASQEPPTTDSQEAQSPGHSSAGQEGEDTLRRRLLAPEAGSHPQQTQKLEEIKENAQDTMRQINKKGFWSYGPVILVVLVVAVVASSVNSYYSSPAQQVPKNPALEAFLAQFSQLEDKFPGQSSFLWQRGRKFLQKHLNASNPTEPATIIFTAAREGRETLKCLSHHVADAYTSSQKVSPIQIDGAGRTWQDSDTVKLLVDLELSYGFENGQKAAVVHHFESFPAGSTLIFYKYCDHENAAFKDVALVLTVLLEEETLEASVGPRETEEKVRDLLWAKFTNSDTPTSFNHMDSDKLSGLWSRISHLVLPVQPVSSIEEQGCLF

[6] = E. coli growth modulation, two-sided OD650, primary screen, E. coli filamentation project, strain DRC41, 24 h (AID 1093); details: OD650, 24 h, higher = more signal, called active from +8 up or from −8 down;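 note: MC1000 strain lacking acrAB efflux and sulA so SOS filamentation is blocked; test concentration not given here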
[7] = small-molecule microarray binders of probe aLefty2, primary screen, biochemical, biotinylated probe, 635/667 nm fluorescence (AID 1094); details: higher = more signal;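 note: score merges spot fluorescence near 667 nm with spot signal-to-noise ratio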
[8] = system: Noggin (protein binding on small-molecule microarray); test: Noggin binders on small-molecule microarray, primary screen, biochemical, 635/667 nm fluorescence (AID 1095); details: 635 nm fluorescence, higher = more signal;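 note: score merges 667 nm feature fluorescence with signal to noise over triplicate slides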
[9] = target: Neurogenic locus notch homolog protein 3 (Homo sapiens) (UniProt Q9UM47); test: NOTCH3 binders on small-molecule microarray, primary screen, biochemical, 635/667 nm fluorescence (AID 1096); details: NOTCH3 binding, 635 nm fluorescence, higher = more signal
Chain of Neurogenic locus notch homolog protein 3 (Homo sapiens) (Q9UM47 whole entry, looked up): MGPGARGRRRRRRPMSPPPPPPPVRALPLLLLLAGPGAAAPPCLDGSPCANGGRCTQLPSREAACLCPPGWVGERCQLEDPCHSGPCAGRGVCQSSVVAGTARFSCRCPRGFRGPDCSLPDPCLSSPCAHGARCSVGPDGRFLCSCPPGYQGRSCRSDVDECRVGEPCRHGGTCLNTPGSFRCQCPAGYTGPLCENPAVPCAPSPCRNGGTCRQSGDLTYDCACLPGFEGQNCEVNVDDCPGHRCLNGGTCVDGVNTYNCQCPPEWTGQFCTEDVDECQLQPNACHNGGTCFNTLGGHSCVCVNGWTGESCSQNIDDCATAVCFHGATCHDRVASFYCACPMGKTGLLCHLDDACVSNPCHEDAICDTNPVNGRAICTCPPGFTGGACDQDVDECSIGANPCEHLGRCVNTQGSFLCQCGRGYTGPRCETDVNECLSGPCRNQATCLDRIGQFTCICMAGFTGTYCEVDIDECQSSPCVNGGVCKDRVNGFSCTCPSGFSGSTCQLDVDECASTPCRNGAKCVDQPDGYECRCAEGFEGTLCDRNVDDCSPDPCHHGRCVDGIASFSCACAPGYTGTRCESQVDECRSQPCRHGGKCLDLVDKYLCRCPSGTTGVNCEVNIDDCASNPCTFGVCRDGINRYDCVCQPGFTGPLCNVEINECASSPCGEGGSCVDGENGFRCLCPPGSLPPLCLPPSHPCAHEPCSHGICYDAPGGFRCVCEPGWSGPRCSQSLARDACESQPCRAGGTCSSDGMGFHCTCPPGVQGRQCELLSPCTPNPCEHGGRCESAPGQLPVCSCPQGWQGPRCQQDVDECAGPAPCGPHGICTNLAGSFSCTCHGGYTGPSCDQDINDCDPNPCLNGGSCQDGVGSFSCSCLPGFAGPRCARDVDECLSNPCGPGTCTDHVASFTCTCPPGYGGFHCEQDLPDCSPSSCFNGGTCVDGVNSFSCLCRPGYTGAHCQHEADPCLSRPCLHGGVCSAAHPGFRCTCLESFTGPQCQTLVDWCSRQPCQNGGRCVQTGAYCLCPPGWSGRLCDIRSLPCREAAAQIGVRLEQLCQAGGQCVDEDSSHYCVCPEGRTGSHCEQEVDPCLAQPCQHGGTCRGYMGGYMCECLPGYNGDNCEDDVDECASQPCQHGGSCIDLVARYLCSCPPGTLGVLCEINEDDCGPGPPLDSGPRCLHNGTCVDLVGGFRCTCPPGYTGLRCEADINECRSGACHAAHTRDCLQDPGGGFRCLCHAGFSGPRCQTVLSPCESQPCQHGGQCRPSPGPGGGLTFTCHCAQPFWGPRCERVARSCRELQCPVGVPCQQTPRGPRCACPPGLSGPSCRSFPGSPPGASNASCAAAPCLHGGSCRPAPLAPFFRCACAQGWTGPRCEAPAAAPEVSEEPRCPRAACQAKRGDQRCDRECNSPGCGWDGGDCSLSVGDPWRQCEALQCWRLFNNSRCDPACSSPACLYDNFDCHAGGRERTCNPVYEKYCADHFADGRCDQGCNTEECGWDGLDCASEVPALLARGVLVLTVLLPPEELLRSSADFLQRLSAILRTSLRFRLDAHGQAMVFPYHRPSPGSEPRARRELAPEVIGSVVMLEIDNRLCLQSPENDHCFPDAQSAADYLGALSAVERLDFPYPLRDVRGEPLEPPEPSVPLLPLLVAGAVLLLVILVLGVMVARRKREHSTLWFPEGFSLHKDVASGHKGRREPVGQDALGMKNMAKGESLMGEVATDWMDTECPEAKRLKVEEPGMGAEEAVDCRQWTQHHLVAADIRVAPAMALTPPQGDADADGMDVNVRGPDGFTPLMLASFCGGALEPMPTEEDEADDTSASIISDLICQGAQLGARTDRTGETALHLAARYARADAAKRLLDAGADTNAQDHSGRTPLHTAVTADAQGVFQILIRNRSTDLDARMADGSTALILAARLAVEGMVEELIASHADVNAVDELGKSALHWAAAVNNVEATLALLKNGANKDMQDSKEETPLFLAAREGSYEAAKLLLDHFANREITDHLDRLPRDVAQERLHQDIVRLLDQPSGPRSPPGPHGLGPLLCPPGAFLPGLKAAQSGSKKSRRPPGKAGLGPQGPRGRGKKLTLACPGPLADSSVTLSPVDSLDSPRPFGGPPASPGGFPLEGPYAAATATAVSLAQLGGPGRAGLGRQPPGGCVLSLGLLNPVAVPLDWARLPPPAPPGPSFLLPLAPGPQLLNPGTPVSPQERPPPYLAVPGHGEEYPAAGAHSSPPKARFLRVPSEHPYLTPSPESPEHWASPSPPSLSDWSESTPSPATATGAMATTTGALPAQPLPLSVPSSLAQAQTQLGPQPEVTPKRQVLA

[10] = small-molecule microarray binders of probe aEGFR, primary screen, biochemical, biotinylated probe, 635/667 nm fluorescence (AID 1097); details: higher = more signal;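 note: probe is a biotinylated anti-EGFR antibody binding compounds printed on slides; score combines fluorescence near 667 nm and signal to noise of each spot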
[11] = system: Plasmodium falciparum Sir2 (PF13_0152, Sir2A); test: pfSir2 binders on small-molecule microarrays, primary screen, biochemical, small-molecule microarray, 635 nm fluorescence (AID 1098); details: small-molecule microarray binding, fluorescence 635 nm; higher = more signal;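 note: score merges spot fluorescence intensity with its signal-to-noise ratio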
[12] = small-molecule microarray binders of probe aDKK1, primary screen, biochemical, biotinylated probe, 635/667 nm fluorescence (AID 1099); details: higher = more signal;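 note: score merges 667nm spot fluorescence with signal to noise across triplicate slides; reference of the scale not given here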
[13] = small-molecule microarray binders of probe aCHRDL2, primary screen, biochemical, biotinylated probe, 635/667 nm fluorescence (AID 1100); details: higher = more signal
[14] = splicing luciferase reporter signal modulators, primary screen, spliceosome inhibition project, cell-based, HEK293, splice +/- reporter (AID 1101); details: luminescence, 24 h, higher = more signal, called active from +8 up or from −8 down;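 note: HEK293 cells carrying a splicing-competent luciferase reporter gene; test concentration not given here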
[15] = target: Fibroblast growth factor 10 (Homo sapiens) (UniProt O15520); test: FGF10 binders on small-molecule microarrays, primary screen, biochemical, small-molecule microarray, 635 nm fluorescence (AID 1102); details: FGF10 binding, fluorescence 635 nm, higher = more signal
Chain of Fibroblast growth factor 10 (Homo sapiens) (O15520 whole entry, looked up): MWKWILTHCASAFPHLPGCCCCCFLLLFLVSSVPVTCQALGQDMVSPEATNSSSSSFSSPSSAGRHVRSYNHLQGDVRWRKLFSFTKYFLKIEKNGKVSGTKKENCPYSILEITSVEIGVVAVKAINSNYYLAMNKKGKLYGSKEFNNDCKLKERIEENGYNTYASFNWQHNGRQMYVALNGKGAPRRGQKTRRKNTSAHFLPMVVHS

[16] = system: glycogen synthase kinase-3 (GSK3A per assay name; protocol says GSK3B); test: GSK3 binders on small-molecule microarrays, primary screen, biochemical, small-molecule microarray, 635 nm fluorescence, GSK3A (AID 1103); details: small-molecule microarray binding, fluorescence 635 nm; higher = more signal; note: the record names both GSK3A and GSK3B
[17] = target: Epidermal growth factor receptor (Homo sapiens) (UniProt P00533); test: EGFR binders on small-molecule microarrays, primary screen, biochemical, small-molecule microarray, 635 nm fluorescence (AID 1104); details: EGFR binding, higher = more signal;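 note: score merges 667 nm emission intensity with spot signal to noise over triplicate slides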
Chain of Epidermal growth factor receptor (Homo sapiens) (P00533 whole entry, looked up): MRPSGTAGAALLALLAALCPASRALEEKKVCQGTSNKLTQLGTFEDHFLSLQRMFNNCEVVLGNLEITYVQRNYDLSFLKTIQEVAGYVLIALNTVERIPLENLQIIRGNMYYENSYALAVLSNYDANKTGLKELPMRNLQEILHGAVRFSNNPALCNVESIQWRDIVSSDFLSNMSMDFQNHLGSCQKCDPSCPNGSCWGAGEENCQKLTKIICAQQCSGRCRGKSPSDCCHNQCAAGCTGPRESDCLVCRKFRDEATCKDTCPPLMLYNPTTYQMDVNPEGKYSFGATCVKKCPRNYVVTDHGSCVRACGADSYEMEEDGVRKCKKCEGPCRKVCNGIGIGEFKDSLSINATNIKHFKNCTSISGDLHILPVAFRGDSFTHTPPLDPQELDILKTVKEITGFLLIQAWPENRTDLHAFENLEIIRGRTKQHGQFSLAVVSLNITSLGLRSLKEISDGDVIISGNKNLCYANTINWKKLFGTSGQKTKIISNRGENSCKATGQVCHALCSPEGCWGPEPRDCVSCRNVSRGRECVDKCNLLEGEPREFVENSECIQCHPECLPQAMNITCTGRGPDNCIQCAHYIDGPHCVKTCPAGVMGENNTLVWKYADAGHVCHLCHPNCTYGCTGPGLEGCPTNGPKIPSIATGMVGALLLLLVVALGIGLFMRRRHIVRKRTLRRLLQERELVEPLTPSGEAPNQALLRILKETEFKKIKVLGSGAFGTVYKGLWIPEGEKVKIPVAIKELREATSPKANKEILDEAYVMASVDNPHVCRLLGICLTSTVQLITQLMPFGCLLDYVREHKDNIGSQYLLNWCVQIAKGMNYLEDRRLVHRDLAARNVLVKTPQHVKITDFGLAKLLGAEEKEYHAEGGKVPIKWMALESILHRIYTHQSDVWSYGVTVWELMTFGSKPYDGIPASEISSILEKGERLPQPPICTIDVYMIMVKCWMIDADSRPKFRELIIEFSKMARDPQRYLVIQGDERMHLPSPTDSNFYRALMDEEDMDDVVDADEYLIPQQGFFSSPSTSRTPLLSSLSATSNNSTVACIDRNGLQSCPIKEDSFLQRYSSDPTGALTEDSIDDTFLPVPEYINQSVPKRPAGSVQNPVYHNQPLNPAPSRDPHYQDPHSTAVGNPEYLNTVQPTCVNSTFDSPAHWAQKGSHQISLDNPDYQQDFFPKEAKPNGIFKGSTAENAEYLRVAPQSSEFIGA

[18] = target: Follistatin-related protein 3 (Homo sapiens) (UniProt O95633); test: FSTL3 binders on small-molecule microarrays, primary screen, biochemical, small-molecule microarray, 635 nm fluorescence (AID 1105); details: FSTL3 binding, higher = more signal;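 note: score merges emission near 667 nm and signal to noise per printed spot across three slides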
Chain of Follistatin-related protein 3 (Homo sapiens) (O95633 whole entry, looked up): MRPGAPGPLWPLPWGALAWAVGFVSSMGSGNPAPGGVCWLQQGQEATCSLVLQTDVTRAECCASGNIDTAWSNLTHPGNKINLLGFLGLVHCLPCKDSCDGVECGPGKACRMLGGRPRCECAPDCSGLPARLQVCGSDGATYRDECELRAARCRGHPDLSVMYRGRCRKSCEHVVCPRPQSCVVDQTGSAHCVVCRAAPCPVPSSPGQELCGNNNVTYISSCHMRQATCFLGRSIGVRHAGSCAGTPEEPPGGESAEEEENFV

[19] = target: Dickkopf-related protein 1 (Homo sapiens) (UniProt O94907); test: DKK1 binders on small-molecule microarrays, primary screen, biochemical, small-molecule microarray, 635 nm fluorescence scan (AID 1106); details: DKK1 binding, higher = more signal;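 note: score merges emission near 667 nm with signal to noise over three replicate slides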
Chain of Dickkopf-related protein 1 (Homo sapiens) (O94907 whole entry, looked up): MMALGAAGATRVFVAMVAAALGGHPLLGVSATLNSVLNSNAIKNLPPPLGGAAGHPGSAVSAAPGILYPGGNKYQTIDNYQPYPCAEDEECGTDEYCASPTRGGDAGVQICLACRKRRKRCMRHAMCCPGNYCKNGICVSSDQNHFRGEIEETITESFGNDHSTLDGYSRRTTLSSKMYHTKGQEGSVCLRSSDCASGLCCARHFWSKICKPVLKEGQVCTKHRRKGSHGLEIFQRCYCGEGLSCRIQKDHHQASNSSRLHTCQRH

[20] = system: Inhibin beta A chain (activin A); test: INHBA (activin A) binders on microarrays, primary screen, biochemical, small-molecule microarray, 635 nm fluorescence scan (AID 1107); details: small-molecule microarray binding, higher = more signal;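 note: mouse activin A protein probed at 4.33 µg/mL on printed slides; score merges bound-protein fluorescence near 667 nm with spot signal-to-noise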

| Compound | composite z-score [1] | z-score [2] | z-score [3] | z-score [4] | composite z-score [5] | z-score [6] | composite z-score [7] | composite z-score [8] | composite z-score [9] | composite z-score [10] | composite z-score [11] | composite z-score [12] | composite z-score [13] | z-score [14] | composite z-score [15] | composite z-score [16] | composite z-score [17] | composite z-score [18] | composite z-score [19] | composite z-score [20] |
| --- | --- | --- | --- | --- | --- | --- | --- | --- | --- | --- | --- | --- | --- | --- | --- | --- | --- | --- | --- | --- |
| COCCNC(=O)OCC1CCCC2(CC(OC(=O)NCCc3ccc(F)cc3)CC(CCC(=O)N[C@@H](C)C(=O)OC)O2)O1 (stereo not given in full) | 1.5 | 0.104 (inactive) | -0.0142 (inactive) | 0.647 (inactive) | 0.876 | 0.0947 (inactive) | -0.0845 | 0.403 | 1.08 | 0.433 | 1.16 | -0.115 | -0.273 | -1.09 (inactive) | 0.842 | 1.26 | 0.601 | 1.22 | 0.932 | 0.415 |
| [N-]=[N+]=Nc1ccccc1C[C@@]1(C(N)=O)N=C(c2ccc(OCCCO)cc2)O[C@@H]1c1ccccc1 | 0.683 | -0.501 (inactive) | -0.371 (inactive) | -0.481 (inactive) | 2.06 | 0.0722 (inactive) | 0.316 | -0.754 | 0.156 | -0.0455 | 0.616 | 1.53 | 1.3 | -1.23 (inactive) | -0.0111 | -0.0514 | -0.874 | -0.0838 | -0.82 | 1.34 |
| COC(=O)[C@H](C)NC(=O)CCC1CC(OC(=O)NCCc2ccc(F)cc2)CC2(CCCC(COC(=O)NCC(c3ccccc3)c3ccccc3)O2)O1 (stereo not given in full) | 0.915 | 0.304 (inactive) | 0.917 (inactive) | 1.56 (inactive) | 1.88 | 0.115 (inactive) | -0.175 | 0.409 | 0.897 | -0.094 | 0.713 | -0.389 | -0.498 | -0.527 (inactive) | 0.377 | 0.756 | 0.384 | 0.691 | 0.457 | -0.0097 |
| Cc1cc2c(nc1C)CCCN2CC(O)CN1CCN(C)CC1 (stereo not given) | 1.25 | -0.525 (inactive) | 0.277 (inactive) | -0.856 (inactive) | 0.9 | -0.384 (inactive) | -0.294 | 0.578 | 0.915 | -0.169 | 0.478 | 0.859 | 0.337 | 0.154 (inactive) | 0.721 | 0.132 | 0.752 | 0.79 | 1.02 | -1.07 |
| O=C1[C@H]2[C@H]3[C@H](O)[C@H](O)CC(=NO[C@@H]4O[C@H](CO)[C@@H](O)[C@H](O)[C@H]4O)[C@H]3CC[C@H]2C(=O)N1Cc1ccc2c(c1)OCO2 | 0.661 | 0.827 (inactive) | 0.918 (inactive) | -0.297 (inactive) | 2.14 | 0.529 (inactive) | 0.0835 | -0.246 | -0.133 | -0.17 | 0.381 | 0.215 | 0.821 | -0.0194 (inactive) | -0.0585 | -0.417 | -0.678 | -0.387 | -0.899 | -0.401 |

Reference: PubChem BioAssay
